Data taken from PubChem BioAssay AID588707 (Southern Research Specialized Biocontainment Screening …, 2011).
Inconclusive results are not listed. A number with no mark means an inactive call.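 The calls were made as follows: active = viability below 80% at one or more tested concentrations, flagged as toxic; inconclusive = replicate runs disagree on whether the viability criterion is met; inactive = viability at or above 80% at every dose.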

assay: Vero E6 cell cytotoxicity, dose response, cytotoxicity control for P. falciparum PFM17LAP inhibitor project, M17 leucyl aminopeptidase campaign (AID 588707); conditions: CellTiter-Glo luminescence, 72 h; series mostly up to 50 µM; viability: at the top concentration

Row | Structure (SMILES) | viability
1 | COC(=O)c1c(NC(=O)C2CC=CCC2C(=O)O)sc(C)c1-c1ccc(C)cc1 (configuration not stated) | 93.1%
2 | COC(=O)c1ccccc1NC(=O)c1cc2cc3ccc(C)cc3nc2s1 | 92.9% [at 25 µM]
3 | Cc1cc(=O)[nH]c(SCC(=O)Nc2ccccc2)n1 | 94.7%
4 | O=C(CSc1nccc(=O)[nH]1)Nc1ccc(N2CCOCC2)cc1 | 109%
5 | O=C(O)c1ccccc1C(=O)Nc1nc2c(s1)CCCC2 | 96.9%
6 | COC(=O)c1c(NC(=O)c2ccccc2C(=O)O)sc2c1CCCC2 | 87.6%
7 | O=C(CSc1nc(O)cc(=O)[nH]1)Nc1ccccc1 | 90.7%
8 | O=C(Nc1ccc(Cl)cc1)Nc1ccccc1C(=O)O | 82.2%
9 | COC(=O)c1c(NC(=O)C2CCCCC2C(=O)O)sc2c1CCC(c1ccccc1)C2 (configuration not stated) | 81.5%
10 | NC(N)=NCCC[C@H](N)C(=O)NO | 107%
11 | O=C1OCCC1Sc1nnc(NC2CCCCC2)s1 (configuration not stated) | 95.9%
12 | COc1cc(NC(=O)CSc2ccccc2)c(C(=O)O)cc1OC | 105%
13 | O=C(CSc1nccc(=O)[nH]1)Nc1ccc(Oc2ccccc2)cc1 | 80%
14 | Cc1cc(SCC(=O)Nc2ccccc2C(=O)O)nc2ccccc12 | 88.5%
15 | COC(=O)c1ccccc1NC(=O)c1ccc2c(Cl)c3c(nc2c1)CCC3 | 94.4% [at 25 µM]
16 | N[C@@H](Cc1c[nH]c2ccccc12)C(=O)NO | 104%
17 | COC(=O)c1cc(OC)c(OC)cc1NC(=O)c1sc2nc(C)ccc2c1N | 92.5%
18 | CC(C)C[C@H](N)C(=O)NO | 110%
19 | CC1=C(C)CC(C(=O)Nc2nc(-c3cc(C)ccc3C)c(C)s2)C(C(=O)O)C1 (configuration not stated) | 89%
20 | COc1ccc(-c2nnc(NC(=O)C3CC(C)=C(C)CC3C(=O)O)s2)cc1 (configuration not stated) | 92.6%
21 | Cc1ccc(NC(=O)CSc2nc(O)cc(=O)n2Cc2ccccc2)cc1 | 94.2%
22 | O=C(CSc1ccccc1)Nc1cccc2c1C(=O)NC2=O | 87.4%
